In PubChem BioAssay (NCI):
This is part of a sample that, as a whole, favours compounds with a hit. Of some 83,000 tested, about 20% had one in any assay.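 In brief: 96-well plates, 48 h treatment, single concentration, percent growth endpoint.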 Activity calls are given as the source filed them. The calls were made as follows: active = growth percent below 10; inactive = the rest.

Each compound was assayed on K-562 leukemia (assay: NCI-60 one-dose screen, 48 h (100 = growth as untreated, 0 = no growth, -100 = all killed)). Settings: 10 µM unless noted.

Row | SMILES | growth
1 | Cc1[nH]ccc2cc3nc4ccccc4c3cc12 | 12.1% (inactive)
2 | NS(=O)(=O)c1ccc(-n2ncc3c(N/N=C/c4ccccc4)ncnc32)cc1 | 83.1% (inactive)
3 | O=C(C(=O)c1cc(Br)ccc1O)c1cc(Br)ccc1O | 42.8% (inactive)
4 | COc1ccc(-c2cnc(SCC(=O)Nc3ccc(-c4nc5ccccc5s4)cc3)n2-c2ccc(OC)cc2)cc1 | 108% (inactive)
5 | N#CSCC1CC(O)(c2ccccc2)C(c2ccccc2)C(c2ccc(Cl)cc2)O1 (stereo not given) | -6.84% (active)
6 | OCc1n(Cc2ccc3ccccc3c2)cc[n+]1Cc1ccc2ccccc2c1 | 22.7% (inactive)
7 | c1ccc(-c2nc(Nc3nccnn3)c3ccccc3n2)cc1 | 91.1% (inactive)
8 | CCOC(=O)/C=C1/SC(=Nc2ccc(C#N)cc2)N(Cc2ccco2)C1=O | 8.76% (active)
9 | Cc1cnc2nc(-c3ccc(N(C)C)cc3)cn2c1 | 97.1% (inactive)
10 | COc1ccc2c(c1)c(CC(=O)[Se]C)c(C)n2C(=O)c1ccc(Cl)cc1 | 29.8% (inactive)
11 | COc1cc(/C=C/C(=O)C(C(=O)/C=C/c2ccc(OC(=O)CCNc3nnc(C)s3)c(OC)c2)C(=O)CCNc2nnc(C)s2)ccc1OC(=O)CCNc1nnc(C)s1 | -11.8% (active)
12 | O=C1C2C(C(=O)N1CC[Se][Se]CCN1C(=O)C3C(C1=O)[C@H]1C=C[C@@H]3C1)[C@H]1C=C[C@@H]2C1 (stereo not given in full) | 7.86% (active)
13 | COc1ccc(OC)c(CCn2cncc2-c2c[nH]c3cc(Br)ccc23)c1 | 7.3% (active)
14 | CN(C)c1ncnc2c1ncn2C1CCCCO1 (stereo not given) | 102% (inactive)
15 | COc1ccc2c(c1)sc1nc(-c3ccc(Br)cc3)cn12 | 90.9% (inactive)
16 | O=C(Nc1ccccc1OC(=O)c1ccccc1)c1ccccc1 | 25.2% (inactive)
17 | Cc1csc(C#Cc2cncc(O)c2)n1 | 127% (inactive)
18 | COc1ccc2nc(NC(=O)CN3CCn4c(nnc4C(F)(F)F)C3)sc2c1 | 90.5% (inactive)
19 | CCOC(=O)C(Br)=P(c1ccccc1)(c1ccccc1)c1ccccc1 | 105% (inactive)
20 | C=CCN(/C=C/CN(CC=C)CC=C)CC=C | 100% (inactive)

Row | SMILES | growth
21 | O=C1NC(=S)S/C1=C\c1cc(Br)ccc1O | 112% (inactive)
22 | COc1ccc(C(=O)/C=C/c2cccc(Nc3ccnc4cc(Cl)ccc34)c2)cc1 | 21% (inactive)
23 | CCCCCCCCCCOC(C)=O | 107% (inactive)
24 | O=C1C(=O)c2c(nc3ccc(Cl)cn23)-c2ccccc21 | -100% (active)
25 | CC(=O)OCC(=O)[C@@]1(O)CC[C@H]2[C@@H]3CCC4=CC(=O)CC[C@]4(C)[C@@]3(F)[C@@H](O)C[C@@]21C | 108% (inactive)
26 | CCc1nn2c(-c3ccc(Cl)cc3C)c(-c3cc(OC)c(OC)c(OC)c3)nc2s1 | 78.4% (inactive)
27 | COc1cc(/C=C/C(=O)C(C(=O)/C=C/c2ccc(OC(=O)CCNC34CC5CC(CC(C5)C3)C4)c(OC)c2)C(=O)CCNC23CC4CC(CC(C4)C2)C3)ccc1OC(=O)CCNC12CC3CC(CC(C3)C1)C2 (stereo not given) | 0.83% (active)
28 | CN(C)c1ccc(-c2nc3ncc(Br)cc3o2)cc1 | 81.5% (inactive)
29 | CCCc1n(Cc2ccc3ccccc3c2)cc[n+]1Cc1ccc2ccccc2c1 | 2.49% (active)
30 | N#Cc1c(-c2ccccc2)cc(-c2ccccc2)n(CCC(=O)O)c1=O | 14.7% (inactive)
31 | C=C1CCC2C3(C)COC(c4ccccc4)OC3CCC2(C)C1C/C=C1/C(=O)OCC1OC(C)=O (stereo not given) | 74.2% (inactive)
32 | O=C(CNC(=O)c1cccc2ccccc12)Nc1ccccc1Cc1ccccc1 | 12.3% [5 µM] (inactive)
33 | COC(=O)C1=CCC(n2cnc3c(N)ncnc32)O1 (stereo not given) | 91.8% (inactive)
34 | O=C(NC1CCCCC1)c1ccc(Nc2ncnc3c2cnn3-c2ccccc2)cc1 | 73.2% (inactive)
35 | COc1ccc(-c2cc(-c3cccnc3)nc3sc(C(=O)Nc4ccccc4)c(N)c23)cc1OC | 34.2% (inactive)
36 | Clc1ccc(C2=NN(c3ccc(Cl)cc3)C(c3cccc(Nc4ccnc5cc(Cl)ccc45)c3)C2)cc1 (stereo not given) | 75.1% (inactive)
37 | CCCCN=C(N)c1ccc(OCCSCCOc2ccc(C(N)=NCCCC)cc2)cc1 | 40.9% (inactive)
38 | C/C(=C\CCc1ccoc1)CC/C=C(\C)CCCC1COC(=O)C1 (stereo not given) | 98.4% (inactive)
39 | Oc1c(Cl)cc(Oc2cc(Cl)c(O)c(CN3CCOCC3)c2)cc1CN1CCOCC1 | 81.4% (inactive)
40 | CCOC(=O)CCN(c1c(Cl)ssc1=O)C(C)C | 106% (inactive)

The compounds below were run on MALME-3M melanoma in the same assay as above. Settings: 10 µM unless noted.

Row | SMILES | growth
41 | Cc1[nH]ccc2cc3nc4ccccc4c3cc12 | 29.8% (inactive)
42 | NS(=O)(=O)c1ccc(-n2ncc3c(N/N=C/c4ccccc4)ncnc32)cc1 | 85.6% (inactive)
43 | O=C(C(=O)c1cc(Br)ccc1O)c1cc(Br)ccc1O | 31.2% (inactive)
44 | COc1ccc(-c2cnc(SCC(=O)Nc3ccc(-c4nc5ccccc5s4)cc3)n2-c2ccc(OC)cc2)cc1 | 129% (inactive)
45 | N#CSCC1CC(O)(c2ccccc2)C(c2ccccc2)C(c2ccc(Cl)cc2)O1 (stereo not given) | -80.8% (active)
46 | OCc1n(Cc2ccc3ccccc3c2)cc[n+]1Cc1ccc2ccccc2c1 | 38.1% (inactive)
47 | c1ccc(-c2nc(Nc3nccnn3)c3ccccc3n2)cc1 | 99.1% (inactive)
48 | CCOC(=O)/C=C1/SC(=Nc2ccc(C#N)cc2)N(Cc2ccco2)C1=O | 47.6% (inactive)
49 | Cc1cnc2nc(-c3ccc(N(C)C)cc3)cn2c1 | 97.8% (inactive)
50 | COc1ccc2c(c1)c(CC(=O)[Se]C)c(C)n2C(=O)c1ccc(Cl)cc1 | -41.9% (active)
51 | COc1cc(/C=C/C(=O)C(C(=O)/C=C/c2ccc(OC(=O)CCNc3nnc(C)s3)c(OC)c2)C(=O)CCNc2nnc(C)s2)ccc1OC(=O)CCNc1nnc(C)s1 | -29.7% (active)
52 | O=C1C2C(C(=O)N1CC[Se][Se]CCN1C(=O)C3C(C1=O)[C@H]1C=C[C@@H]3C1)[C@H]1C=C[C@@H]2C1 (stereo not given in full) | -35.6% (active)
53 | COc1ccc(OC)c(CCn2cncc2-c2c[nH]c3cc(Br)ccc23)c1 | 37.7% (inactive)
54 | CN(C)c1ncnc2c1ncn2C1CCCCO1 (stereo not given) | 101% (inactive)
55 | COc1ccc2c(c1)sc1nc(-c3ccc(Br)cc3)cn12 | 109% (inactive)
56 | O=C(Nc1ccccc1OC(=O)c1ccccc1)c1ccccc1 | 93.9% (inactive)
57 | Cc1csc(C#Cc2cncc(O)c2)n1 | 96.7% (inactive)
58 | COc1ccc2nc(NC(=O)CN3CCn4c(nnc4C(F)(F)F)C3)sc2c1 | 106% (inactive)
59 | CCOC(=O)C(Br)=P(c1ccccc1)(c1ccccc1)c1ccccc1 | 94.3% (inactive)
60 | C=CCN(/C=C/CN(CC=C)CC=C)CC=C | 102% (inactive)

Row | SMILES | growth
61 | O=C1NC(=S)S/C1=C\c1cc(Br)ccc1O | 71.8% (inactive)
62 | COc1ccc(C(=O)/C=C/c2cccc(Nc3ccnc4cc(Cl)ccc34)c2)cc1 | 44% (inactive)
63 | CCCCCCCCCCOC(C)=O | 108% (inactive)
64 | O=C1C(=O)c2c(nc3ccc(Cl)cn23)-c2ccccc21 | -81.8% (active)
65 | CC(=O)OCC(=O)[C@@]1(O)CC[C@H]2[C@@H]3CCC4=CC(=O)CC[C@]4(C)[C@@]3(F)[C@@H](O)C[C@@]21C | 120% (inactive)
66 | CCc1nn2c(-c3ccc(Cl)cc3C)c(-c3cc(OC)c(OC)c(OC)c3)nc2s1 | 68% (inactive)
67 | COc1cc(/C=C/C(=O)C(C(=O)/C=C/c2ccc(OC(=O)CCNC34CC5CC(CC(C5)C3)C4)c(OC)c2)C(=O)CCNC23CC4CC(CC(C4)C2)C3)ccc1OC(=O)CCNC12CC3CC(CC(C3)C1)C2 (stereo not given) | 18.6% (inactive)
68 | CN(C)c1ccc(-c2nc3ncc(Br)cc3o2)cc1 | 118% (inactive)
69 | CCCc1n(Cc2ccc3ccccc3c2)cc[n+]1Cc1ccc2ccccc2c1 | -49.6% (active)
70 | N#Cc1c(-c2ccccc2)cc(-c2ccccc2)n(CCC(=O)O)c1=O | 51.4% (inactive)
71 | C=C1CCC2C3(C)COC(c4ccccc4)OC3CCC2(C)C1C/C=C1/C(=O)OCC1OC(C)=O (stereo not given) | 105% (inactive)
72 | O=C(CNC(=O)c1cccc2ccccc12)Nc1ccccc1Cc1ccccc1 | 46.8% [5 µM] (inactive)
73 | COC(=O)C1=CCC(n2cnc3c(N)ncnc32)O1 (stereo not given) | 108% (inactive)
74 | O=C(NC1CCCCC1)c1ccc(Nc2ncnc3c2cnn3-c2ccccc2)cc1 | 2.93% (active)
75 | COc1ccc(-c2cc(-c3cccnc3)nc3sc(C(=O)Nc4ccccc4)c(N)c23)cc1OC | 109% (inactive)
76 | Clc1ccc(C2=NN(c3ccc(Cl)cc3)C(c3cccc(Nc4ccnc5cc(Cl)ccc45)c3)C2)cc1 (stereo not given) | 87.1% (inactive)
77 | CCCCN=C(N)c1ccc(OCCSCCOc2ccc(C(N)=NCCCC)cc2)cc1 | 39.3% (inactive)
78 | C/C(=C\CCc1ccoc1)CC/C=C(\C)CCCC1COC(=O)C1 (stereo not given) | 89.5% (inactive)
79 | Oc1c(Cl)cc(Oc2cc(Cl)c(O)c(CN3CCOCC3)c2)cc1CN1CCOCC1 | 105% (inactive)
80 | CCOC(=O)CCN(c1c(Cl)ssc1=O)C(C)C | 111% (inactive)
